# Test results as given in PubChem BioAssay AID1259374 (The Scripps Research Institute Molecular Screening Center, 2018).
# Among all 650,000 compounds or so, about 5,900 (0.91%) were called active. Rule as the data show it: active = inhibition above about 50%; inactive = the rest. What follows is part of a selection rich in actives, with near analogues and random picks from the rest.
# Target: Microphthalmia-associated transcription factor (Homo sapiens) (UniProt O75030)
# Experiment: MITF inhibitors, primary screen, biochemical, AlphaScreen, human (AID 1259374);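 also: 0% = vehicle wells with protein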
# Details: AlphaScreen MITF homodimerization, bead proximity signal; at 2.6 µM; stronger effect = higher value
# Sequence of Microphthalmia-associated transcription factor (Homo sapiens) (O75030 whole entry, looked up): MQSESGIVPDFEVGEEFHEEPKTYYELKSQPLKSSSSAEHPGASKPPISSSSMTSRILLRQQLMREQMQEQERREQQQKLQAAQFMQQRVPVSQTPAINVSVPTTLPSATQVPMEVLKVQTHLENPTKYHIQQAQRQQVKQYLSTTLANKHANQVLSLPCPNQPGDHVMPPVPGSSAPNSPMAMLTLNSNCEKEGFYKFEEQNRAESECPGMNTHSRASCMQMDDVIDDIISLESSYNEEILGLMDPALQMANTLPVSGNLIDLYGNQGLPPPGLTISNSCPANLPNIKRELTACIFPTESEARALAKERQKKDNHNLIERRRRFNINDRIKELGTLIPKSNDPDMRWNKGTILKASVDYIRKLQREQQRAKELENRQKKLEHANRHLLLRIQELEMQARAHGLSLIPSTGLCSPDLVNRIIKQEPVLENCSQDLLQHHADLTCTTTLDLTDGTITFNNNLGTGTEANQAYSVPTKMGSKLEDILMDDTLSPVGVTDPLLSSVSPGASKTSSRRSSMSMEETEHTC
row,Structure (SMILES),inhibition
1,Cc1ccc(C)c(N2CCN(Cc3nnnn3Cc3ccc(F)cc3)CC2)c1,13.1% (inactive)
2,Cc1cnc(NCc2ccc3c(c2)OCO3)nc1Nc1ccccc1,69.7% (active)
3,CCCCOC(=O)c1ccc(NC(=O)C2C3C=CC(O3)C2C(=O)O)cc1 (stereo not given),-9.29% (inactive)
4,CN1CCN(CCOCCOc2ccc3c(c2)CCC3)CC1,11.3% (inactive)
5,COC(=O)CSc1nc(C2CC2)nc2ccccc12,72.1% (active)
6,Cc1nc2ccccc2n1CCc1noc(COc2ccccc2)n1,9.51% (inactive)
7,CCn1cc(C(=O)N[C@H](C)Cn2nnc3ccccc32)c(=O)c2ccc(C)nc21,0.5% (inactive)
8,COc1ccccc1CN1CCN(c2ccccn2)CC1,45.1% (inactive)
9,CC(c1ccccn1)N(CCN(C)C)C(=S)Nc1ccccc1F (stereo not given),58% (active)
10,CCn1c(=O)c2ccccc2n2c(SCC(=O)Nc3nccs3)nnc12,0.8% (inactive)
11,O=C(c1cccc(Cl)c1)N1CCN(Cc2cccnc2)CC1,59.4% (active)
12,NC(=O)c1c(/N=C/c2ccc([N+](=O)[O-])cc2)sc2c1CCCC2,7.76% (inactive)
13,OCCN1CCN(CC(O)COCCOc2ccc(Cl)cc2)CC1 (stereo not given),-9.2% (inactive)
14,CN(C)c1cccc(Nc2ccc(-c3cccc(C=O)c3)cn2)c1,50.8% (active)
15,COc1cc2nc(CN3CCN(c4ccccc4OC)CC3)[nH]c(=O)c2cc1OC,4.45% (inactive)
16,CC(C)CO/N=C1\C[C@@H](O)[C@@H](O)[C@@H]2[C@@H]3C(=O)N(C[C@@H]4CCCO4)C(=O)[C@@H]3CC[C@@H]12,-23% (inactive)
17,Cn1c(-c2ccccc2)cnc1NCc1cccc(F)c1,38% (inactive)
18,CSc1ccc(CN2CCN(C(=O)c3cccc(F)c3)CC2)cc1,34.1% (inactive)
19,CC1SC2(CCCCC2)N(c2ccc(F)cc2)C1=O (stereo not given),-0.68% (inactive)
20,CCOC(=O)c1c(NC(=O)CSc2nnc(CNC(=O)c3cccc(OC)c3)n2C)sc2c1CCCCC2,-18.6% (inactive)
21,O=C(CSc1ccccc1)Nc1nc(-c2ccccn2)cs1,0.84% (inactive)
22,CNC(=O)COC(=O)/C=C/c1ccc(C)o1,18.9% (inactive)
23,CCCCNC(=S)N/N=C/c1ccccc1OCC(=O)O,-2.56% (inactive)
24,CCOc1cc(CN2CCC(C(=O)NCCc3ccccc3)CC2)ccc1O,-1.67% (inactive)

row,Structure (SMILES),inhibition
1,COCCN(CCOC)C(=O)CSc1nnc2nc(C)cc(C)n12,9.62% (inactive)
2,C[C@@H](OCc1ccccc1)[C@@H]1NC(=O)[C@H]2CN(Cc3ccc4ncccc4c3)CCN2C1=O,15.9% (inactive)
3,Cc1nc2sc3c(c2c(=O)n1/N=C/c1ccccc1[N+](=O)[O-])CCCC3,-7.66% (inactive)
4,Cc1nc(C(C)N(C)C(=O)Cn2cc(NC(=O)CCOc3ccccc3)cn2)c(C)s1 (stereo not given),-7.45% (inactive)
5,COc1cc([N+](=O)[O-])cc([N+](=O)[O-])c1NC(=O)N1CCOCC1,11.6% (inactive)
6,CC1=C(C#N)C(=O)NC(=O)/C1=C\c1ccc(-c2ccc(Cl)c(C(=O)O)c2)o1,77.7% (active)
7,CC(C)(C)n1nnnc1C(c1ccc2ncccc2c1)N1CCSCC1 (stereo not given),65.2% (active)
8,CCCCCCC1CCC(C(=O)Oc2ccc(C(=O)OCC)cc2)CC1 (stereo not given),7.45% (inactive)
9,Cc1ccc(OCC(=O)N2CCC(C(=O)O)CC2)cc1C,6.47% (inactive)
10,Cc1ccc(NC(=O)C(C)C2Sc3ccccc3NC2=O)c(C)c1 (stereo not given),9.32% (inactive)
11,O=C(COc1ccc([N+](=O)[O-])cc1)Nc1ccc(Cl)cc1,12.6% (inactive)
12,O=C(CCS(=O)(=O)c1cccc2nonc12)N1CCCC1,11.4% (inactive)
13,CC(=O)c1cccc(N2C(=O)c3ccc([N+](=O)[O-])cc3C2=O)c1,4.17% (inactive)
14,COc1ccc(OCCCC(=O)Oc2ccc(OC)cc2)cc1,80.3% (active)
15,COCCNC(=O)Nc1ccc2nc(-c3ccco3)c(-c3ccco3)nc2c1,87.1% (active)
16,O=C1CCCN1CCn1cnc2c(Nc3ccc(N4CCOCC4)cc3)nc(NCc3ccc4c(c3)OCO4)nc21,15.2% (inactive)
17,COc1cc(C2C3=C(Nc4[nH]c(=O)[nH]c(=O)c42)C(=O)CC(C)(C)C3)ccc1O (stereo not given),-4.39% (inactive)
18,C/C(=N\N=C1\NC(=O)CC(C(=O)Nc2cccc(C(=O)O)c2)S1)c1ccccc1 (stereo not given),7.7% (inactive)
19,Cc1cccnc1NC(=O)CSc1nnc(COc2ccc(C(C)C)cc2)n1C,53.7% (active)
20,CC(C(=O)O)N1C(=O)S/C(=C\c2ccccc2)C1=O (stereo not given),8.38% (inactive)
21,Cc1ccc(C2CC(c3ccc(Br)cc3)=NN2C(=O)CSc2nnc(CNC(=O)COc3ccccc3)n2C)cc1 (stereo not given),-9.25% (inactive)
22,O=C(NCCc1ccccc1)c1ccc(Cn2c(=S)[nH]c3cc4c(cc3c2=O)OCO4)cc1,13.8% (inactive)
23,COc1cccc(CCNC(=O)CC2C(=O)NCCN2Cc2cccc(C(F)(F)F)c2)c1 (stereo not given),10.1% (inactive)
24,CC(C)CCCN1CCC(N2CCN(Cc3ccc4c(c3)OCO4)CC2)CCC1=O (stereo not given),-10.8% (inactive)

row,Structure (SMILES),inhibition
1,CCCn1c(C)cc(-c2csc(NC(=O)Cc3ccsc3)n2)c1C,73.1% (active)
2,COc1ccc(C2=NN(c3nc(-c4ccccc4)c4cc(Cl)ccc4n3)C(c3ccc([N+](=O)[O-])cc3)C2)cc1 (stereo not given),-4.92% (inactive)
3,Cc1ccc(S(=O)(=O)N2CCN(Cc3ccc(F)cc3)CC2)cc1,49.5% (inactive)
4,O=C(c1ccc(C(=O)N2CCN(Cc3ccccc3)CC2)cc1)N1CCN(Cc2ccccc2)CC1,6.34% (inactive)
5,CCOc1ccc2[nH]c(=O)c(CN(CCO)C(=O)c3ccco3)cc2c1,6.48% (inactive)
6,COc1ccc(C(=O)NCCN2CCN(c3nc4c(C)c(C)ccc4s3)CC2)cc1,61.8% (active)
7,CC1=C(C#N)C(=O)NC(=O)/C1=C\c1ccc(-c2cccc(Cl)c2)o1,-5.17% (inactive)
8,CCN(C(=O)c1ccc([N+](=O)[O-])cc1)c1ccccc1,1.44% (inactive)
9,COc1cc(CN2CCN(c3nccn3C)CC2)cc(OC)c1,8.7% (inactive)
10,CCN(CCCNC(=O)Cn1c(=O)[nH]c2ccccc2c1=O)c1cccc(C)c1,-6.52% (inactive)
11,O=C(Nc1cccc(Cl)c1N1CCN(Cc2ccco2)CC1)c1ccc(Br)o1,-6.95% (inactive)
12,Cc1ccc(OCC(=O)N/N=C/c2cc(C)ccc2O)cc1,15.3% (inactive)
13,COc1ccccc1-n1cnnc1SCC(=O)Nc1sc2c(c1C#N)CCCC2,-6.73% (inactive)
14,CCOc1ccc(OCCCCNCCO)cc1,63.6% (active)
15,CNC(=O)c1ccccc1Nc1cc(Nc2ccc(N3CCOCC3)cc2OC)ncc1F,4.9% (inactive)
16,COc1cc(CN2CCCN(C)CC2)c([N+](=O)[O-])cc1OC,14.7% (inactive)
17,N#CC1=C(N)Oc2n[nH]c(-c3ccccc3)c2C1c1cc(Cl)cc(Cl)c1OC(=O)N1CCOCC1 (stereo not given),1.7% (inactive)
18,COc1ccccc1N(C(C)=O)C1C=CS(=O)(=O)C1 (stereo not given),1.71% (inactive)
19,COc1ccc(NC(=O)CN2CCN(C)CC2)c(OC)c1,105% (active)
20,Cc1cc(C)c(S(=O)(=O)N(C)CCO)cc1N(C)S(=O)(=O)c1ccc(Cl)cc1,-12% (inactive)
21,CCc1ccc(NC(=O)CS(=O)CC(=O)N2CCN(c3ccccc3F)CC2)cc1 (stereo not given),-10.3% (inactive)
22,CN(C)CC(C)(C)CNCc1nnc(-c2ccccc2)o1,56.2% (active)
23,N#C/C(=C/c1ccc(-c2ccc3c(c2)C(=O)NC3=O)o1)C(=O)O,54.7% (active)
24,COc1ccc(OC)c(-n2nnnc2SCC(=O)N2CCc3ccccc32)c1,9.95% (inactive)

row,Structure (SMILES),inhibition
1,CCC(C)NCCOCCOc1c(OC)cccc1OC (stereo not given),17.3% (inactive)
2,COc1ccccc1OCCOCCOc1ccccc1OC,-12.3% (inactive)
3,CC(C)NC(=O)NC(=O)COC(=O)c1ccc(Cl)c(S(N)(=O)=O)c1,0.26% (inactive)
4,CCOC(=O)c1cc(-c2ccc(O)c(OC)c2)no1,-12.8% (inactive)
5,O=C(Nc1cncc(-c2ccncc2)c1)C1COc2cc3ccccc3cc2O1 (stereo not given),3.75% (inactive)
6,CCN(Cc1ccccc1)Cc1ccc([N+](=O)[O-])cc1,60% (active)
7,Cn1c(=NC(=O)CCOc2ccccc2)sc2cc(Br)ccc21,3.97% (inactive)
8,O=C(COc1ccc(Cl)cc1Cl)Nc1cccc(Br)c1,-1.08% (inactive)
9,CCC1CN(Cc2ccccn2)Cc2ccc(Cl)cc2O1 (stereo not given),-11.7% (inactive)
10,COc1cc(-c2cn[nH]c2)ccc1C(=O)NCC(C)c1cccs1 (stereo not given),0.52% (inactive)
11,O=C(CN1C(=O)CCC1=O)Nc1ccc(O)c(-c2nc3ccccc3s2)c1,0.38% (inactive)
12,CCOc1ccc(-c2ccc(C)c(NC(=O)c3cccs3)c2)nn1,0.28% (inactive)
13,Cc1ccc(-c2c(C(=O)O)nnn2-c2nonc2N)cc1,3.35% (inactive)
14,CC(C)(C)NCCOCCOc1ccc(Cl)c(Cl)c1,73.1% (active)
15,Cc1ccc(N2C(=O)NC(=O)/C(=C\c3ccc(I)o3)C2=O)cc1C,41.7% (inactive)
16,CCOC(=O)C1CCCN(Cc2ccc(F)cc2)C1 (stereo not given),12.6% (inactive)
17,O=C(NCCc1ccc(O)cc1)C1CCN(c2ccc(Nc3ccc4ncccc4c3)nn2)CC1,14.1% (inactive)
18,O=C(CNC1CCCC1)Nc1ccc(N2CCCC2)cc1,6.86% (inactive)
19,Cc1cc(-c2ccc(S(=O)(=O)NC3CCC(C)CC3)cc2)on1 (stereo not given),4.94% (inactive)
20,O=C(Cc1cccc2ccccc12)Nc1nnc(-c2ccco2)o1,6.58% (inactive)
21,COc1cccc(N2CCN(Cc3cccs3)CC2)c1,42.8% (inactive)
22,CC(C)C[C@@H]1NC(=O)[C@@H]2C[C@H](NC(=O)Nc3c(Cl)cccc3Cl)CN2C1=O,2.93% (inactive)
23,CCCN(CCC)C(=O)C(Cc1ccccc1)N1C(=O)C2C3C=CC(C3)C2C1=O (stereo not given),-7.73% (inactive)
